Results: PubChem BioAssay (NCI)
This is part of a sample that, as a whole, favours compounds with a hit. Of some 83,000 tested, about 20% had one in any assay.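 Each cell line was grown in a 96-well plate and treated with one concentration of compound for 48 hours. Values below 10 were considered active.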 Values without a mark were called inactive. Activity calls are given as the source filed them.

Legend:
Assay in all cases: NCI-60 one-dose screen, 48 h (100 = growth as untreated, 0 = no growth, -100 = all killed)
Details in all cases: 10 µM unless noted
T-47D breast = system: T-47D breast
BT-549 breast = system: BT-549 breast
MDA-MB-435 melanoma = system: MDA-MB-435 melanoma
SW-620 colon = system: SW-620 colon
MCF7 breast = system: MCF7 breast
HCT-116 colon = system: HCT-116 colon
HCC-2998 colon = system: HCC-2998 colon
KM12 colon = system: KM12 colon

Structure (SMILES) | growth (T-47D breast) | growth (BT-549 breast) | growth (MDA-MB-435 melanoma) | growth (SW-620 colon) | growth (MCF7 breast) | growth (HCT-116 colon) | growth (HCC-2998 colon) | growth (KM12 colon)
Cc1ccc(/C=N/NC(=O)CSc2nc3ccccc3c(=O)n2Cc2ccc(S(N)(=O)=O)cc2)cc1 | 81.7% | 103% | 46.2% | 94% | 59.4% | 97.8% | 99.9% | 86.3%
COc1ccc(C(=O)c2cc(C)c(OC)c(C)c2)c(OC)c1NC(C)=O | 60.6% | 16.3% | -65.2% (active) | 21.2% | 20.8% | 8.06% (active) | 13.8% | 8.12% (active)
Cc1cc2c(c(C)c1Cl)C(=O)/C(=C/c1ccc(O)c(O)c1)O2 | 90.5% | 104% | 106% | 105% | 89.4% | 112% | 112% | 109%
O=S(=O)(NCCNc1nccc(-c2c(-c3cccc(F)c3)nc3sccn23)n1)c1ccc(Br)cc1 | 30.5% | 63.3% | 21.3% | 54.8% | 23.5% | 33.9% | 79.5% | 42.5%
O=c1ccc(-c2nc(N3CCOCC3)c3ccccc3n2)c[nH]1 | 77% | 97.4% | 99.7% | 107% | 89.1% | 101% | 105% | 107%
C=C1C(=O)O[C@H]2[C@H]1CC/C(C(=O)NCCCCCNC(=O)/C1=C/CC[C@@]3(C)O[C@H]3[C@H]3OC(=O)C(=C)[C@@H]3CC1)=C\CC[C@@]1(C)O[C@@H]21 | 94.2% | 98.2% | 105% | 101% | 88.2% | 87% | 105% | 103%
CCOC(=O)CCN(CC(C)C)C(=S)Nc1ccccc1 | 105% | 106% | 102% | 107% | 98.8% | 95.9% | 108% | 104%
NC(=NCc1ccccc1)C(N=Nc1ccccc1)C(=O)NCc1ccccc1 (stereo not given) | 84.6% | 114% | 81.4% | 61.5% | 69.4% | 15.8% | 74.7% | 34.6%
CCN(CC)CCn1c(=O)c2cc(OC)c(OC)cc2c2ccc3cc4c(cc3c21)OCO4 | 39.1% | 26.2% | 50.4% | 26% | 16.1% | 8.5% (active) | 74.9% | 41.9%
Cn1ccnc1C(=O)/C=C/c1ccc(CC(=O)NC2CCCCC2)cc1 | 47.9% | 54.1% | 54.1% | 23.1% | 44.3% | 21.5% | 100% | 28.9%
COc1cc2nc(-c3ccc(Cl)cc3)cc(OCCCN3CCOCC3)c2cc1OC | 28.2% | 44.9% | 10.2% | 65% | 50.2% | 21.1% | 66.8% | 29.7%
O=C1c2ccc3c4c(ccc(c24)C(=O)N1CCCNCc1ccccc1)C(=O)N(CCCNCc1ccccc1)C3=O | -29.9% (active) | -85.2% (active) | -54% (active) | -81.8% (active) | -83.8% (active) | -44.9% (active) | -90.8% (active) | -81.8% (active)
COc1ccc(/C=C/c2nc(Nc3ccc(S(=O)(=O)Nc4cc(C)on4)cc3)c3ccccc3n2)cc1 | 37.4% | 85.8% | 39.3% | 70% | 32.1% | 68.1% | 69.6% | 49%
COc1cc(/C=C/c2cc(O)c(C(C)=O)c(O)c2)cc2c1O[C@]1(C)CC[C@@H](O)C(C)(C)[C@H]1C2 | 49% | 22.1% | 73% | 69.3% | 45.3% | 45.2% | 75.1% | 53.9%
Cc1cccc(C)c1N=c1oc2ccc(Cl)cc2nc1-c1ccccc1O | 37.8% | 107% | 99.3% | 91% | 67.9% | 76.6% | 93.8% | 98.9%
N#C/C(=C\c1ccc([N+](=O)[O-])s1)c1nc2cc(Cl)ccc2s1 | 58.7% | -6.72% (active) | 29.6% | 1.39% (active) | 4.17% (active) | -36.4% (active) | 14.9% | 81.4%
C[C@@H](Nc1ncnc2ccc(-c3cnc(N)nc3)cc12)c1ccc(F)cc1 | 67.8% | 69.3% | 95.3% | 95.8% | 82.5% | 85.3% | 87.1% | 98.7%
OCc1cnccc1NCCCOc1ccccc1 | 101% | 108% | 110% | 98.3% | 92.1% | 100% | 97.1% | 106%
CCc1c2c(nc3ccc(OCc4ccc(B(O)O)cc4)cc13)-c1cc3c(c(=O)n1C2)COC(=O)[C@]3(O)CC | -1.27% (active) | -3.67% (active) | 6.63% (active) | 13.8% | 1.65% (active) | 4.57% (active) | 19.2% | 1.86% (active)
O=C(Nc1ccc(-c2ccc3c(c2)NC(=O)/C3=C\c2ccc[nH]2)cc1)NC1CC1 | 32.1% | 103% | 98.6% | 103% | 15.8% | 96.6% | 107% | 19.1%
CCCCCN1C=C/C(=C\C(=O)N(C)c2ccc(Oc3ccccc3)cc2)c2ccccc21 | 54.1% | 91.4% | 91.4% | 84.3% | 66.7% | 58.7% | 86.7% | 90.5%
CNCCn1c(=O)c2cc(OC)c(OC)cc2c2ccc3cc4c(cc3c21)OCO4 | 6.22% (active) | -19.8% (active) | -61% (active) | -47.4% (active) | 7.12% (active) | 2.87% (active) | -51.6% (active) | 3.17% (active)
COc1ccc(C(=O)NNc2nc(Cl)nc(N3CCN(C(c4ccccc4)c4ccccc4)CC3)n2)cc1 | 85.5% | 52.2% | 90.6% | 9.22% (active) | 89.3% | 9% (active) | -10.7% (active) | 92.4%
CC(C)(C)CC(C)(C)n1nnnc1C(NC12CC3CC(CC(C3)C1)C2)c1ccccc1 (stereo not given) | 73.5% | 93.2% | 98.3% | 98.9% | 88.9% | 66.8% | 104% | 101%
COc1cc(C2C3CC4CCCC[C@H]4N3[C@@]3(C(=O)Nc4cc(Cl)ccc43)C2C(=O)c2nc3ccccc3[nH]2)cc(OC)c1OC (stereo not given in full) | 36.3% | 76% | 53.1% | 60.5% | 30.4% | 34.7% | 69.9% | 60.6%
C[C@H]1[C@H]2[C@H]3CC[C@@H]4[C@@]5(C)CC[C@H](O)C(C)(C)[C@@H]5CC[C@@]4(C)[C@]3(C)CC[C@]23CO[C@]1(C)[C@@H](C(=O)/C=C\c1ccco1)C3 | 84.8% | 105% | 17.8% | 97.1% | 101% | 100% | 104% | 100%
O=C(Nc1ccc(Cl)cc1)c1cc(NCc2cc(O)ccc2O)ccc1O | 42.6% | 35.8% | 103% | 89.9% | 65.6% | 91.3% | 102% | 76.8%
O=C(/C=C(O)/C=C/c1ccc(SC(F)(F)F)cc1)/C=C/c1ccc(SC(F)(F)F)cc1 | 78% | 82.5% | 79.2% | 89.1% | 52.1% | 17.7% | 101% | 81.9%
NS(=O)(=O)c1ccc(Cn2c(SCC(=O)N/N=C/c3ccccc3O)nc3ccccc3c2=O)cc1 | 33.3% | 56.1% | 71.7% | 60.4% | 50% | 42.7% | 50.7% | 39.2%
CCOC(=O)C1=C(CCl)NC(=O)NC1c1ccc2c(c1)OCO2 (stereo not given) | 31.3% | 32.4% | 35.7% | 26.7% | 9.21% (active) | 8.65% (active) | 83.1% | 84.3%
